{"source": "PubChem BioAssay AID504692", "about": "(The Scripps Research Institute Molecular Screening Center, 2011)", "note": "Out of some 340,000 compounds screened, about 2,000 (0.59%) were called active. The sample holds actives, similar compounds and a random draw of the others, so the mix is not that of the screen. A number with no mark means an inactive call. No stated cut-off is given here; in the data, active means activation mostly above about 9.5% (no sharp cut-off); inactive means mostly below about 7.6%.", "data": [{"target": "5-hydroxytryptamine receptor 5A (Homo sapiens) (UniProt P47898)", "sequence (P47898 whole entry, looked up)": "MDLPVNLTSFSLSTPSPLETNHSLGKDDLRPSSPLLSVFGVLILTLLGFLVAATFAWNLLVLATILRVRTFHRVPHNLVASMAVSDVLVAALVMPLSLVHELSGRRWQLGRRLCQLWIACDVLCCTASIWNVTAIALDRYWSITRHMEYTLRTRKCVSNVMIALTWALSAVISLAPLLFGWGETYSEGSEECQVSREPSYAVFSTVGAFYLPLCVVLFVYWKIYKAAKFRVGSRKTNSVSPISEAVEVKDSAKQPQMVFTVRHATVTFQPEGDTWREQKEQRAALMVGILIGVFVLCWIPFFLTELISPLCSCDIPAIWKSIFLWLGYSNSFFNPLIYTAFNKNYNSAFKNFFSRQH", "assay": "activation of human 5-HT5A receptor – cell-based, luminescence, full-deck HTS, counter-screen for OPRM1-OPRD1 heterodimer agonist project, primary screen (AID 504692);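 further: 0% = cells with vehicle only and 100% = reference agonist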", "details": "HTR5A agonist assay, at 9.3 µM, stronger effect = higher value", "values": [{"molecule": "COc1cc2ccccc2cc1C(=O)N(CCN(C)C)c1nc2c(F)cccc2s1", "activation": "0.73%"}, {"molecule": "CCC1(C)NC(=O)N(CC(=O)N2CCN(c3cccc(Cl)c3)CC2)C1=O", "note": "(stereo not drawn)", "activation": "0.94%"}, {"molecule": "CSc1ccc(S(=O)(=O)NCc2ccc(Cl)cc2)cc1", "activation": "10.3% (active)"}, {"molecule": "C/C(=N\\NS(=O)(=O)c1cccc([N+](=O)[O-])c1)c1cc2ccccc2o1", "activation": "11.2% (active)"}, {"molecule": "O=C(O)c1ccc2c(=O)n3c(nc2c1)/C(=C/c1ccc(OC(F)F)cc1OC(F)F)CC3", "activation": "-1.8%"}, {"molecule": "O=C(NCc1cc(F)cc(C(F)(F)F)c1)C1CCC(=O)N(C2CCCC2)C1", "note": "(stereo not drawn)", "activation": "2.09%"}, {"molecule": "Cc1ccc(C(=O)NC2CCN(C(=O)Nc3ccccc3Cl)CC2)cc1", "activation": "-0.54%"}, {"molecule": "COc1ccc(C(=O)NC(=S)Nc2ccccc2N2CCN(S(C)(=O)=O)CC2)cc1OC", "activation": "-1.57%"}, {"molecule": "O=C(NC(Cc1c[nH]c2ccccc12)C(=O)O)/C(=C/c1ccco1)NC(=O)c1ccccc1", "note": "(stereo not drawn)", "activation": "0.55%"}, {"molecule": "COc1ccc(NC(=O)CN2C(=O)CSC2=O)cc1", "activation": "-1%"}, {"molecule": "O=C(NC1(C(F)(F)F)N=C2SCCN2C1=O)c1ccco1", "note": "(stereo not drawn)", "activation": "3.99%"}, {"molecule": "Cc1ccc(C(=O)N/C(=C\\c2ccco2)C(=O)N2CCSCC2)cc1C", "activation": "1.54%"}, {"molecule": "CCOc1ccc(CN2CCN(Cc3ccc(C)o3)CC2CCO)cc1", "note": "(stereo not drawn)", "activation": "-1.69%"}, {"molecule": "Cc1ccc(CN2C(=O)N/C(=C/c3cc(C)n(-c4ccccn4)c3C)C2=O)cc1", "activation": "1.53%"}, {"molecule": "CCOc1ccc(CCNC(=O)CCc2nnc3ccc(N4CCCC4)nn23)cc1OCC", "activation": "-0.94%"}, {"molecule": "O=C(CSc1nnc(-c2ccc([N+](=O)[O-])cc2)o1)Nc1ccccn1", "activation": "0.96%"}, {"molecule": "O=S(=O)(c1cccc(-c2nnc(SC(F)F)n2-c2ccccc2)c1)N1CCCCC1", "activation": "0.34%"}, {"molecule": "COc1ccc(-c2ccc3c(c2)[C@@H]2C[C@H](N(C)S(=O)(=O)c4ccccc4)[C@H]([C@H](C)O)C(=O)N2CC3)cc1", "activation": "2.65%"}, {"molecule": "Cc1ccc2nc(-c3ccncc3)cc(C(=O)Nc3ccncc3)c2c1", "activation": "21% (active)"}, {"molecule": "Cc1ccc2nc(-c3ccc(NC(=O)c4cccnc4)cc3)oc2c1", "activation": "1.12%"}, {"molecule": "COc1cc2c(cc1OC)C1C(=O)c3cc(OS(C)(=O)=O)c(OC)cc3C1N(C)C2=O", "note": "(stereo not drawn)", "activation": "-2.76%"}, {"molecule": "COc1ccc(-c2cc(=O)oc3cc(OCC(=O)N(C)C4CCS(=O)(=O)C4)ccc23)cc1", "note": "(stereo not drawn)", "activation": "3.71%"}, {"molecule": "O=C(NCc1cccs1)c1cc(-c2ccccn2)nc2ccc(Br)cc12", "activation": "12.8% (active)"}, {"molecule": "CC(C)(C)C(=O)NC(NC(=S)Nc1ccc(S(N)(=O)=O)cc1)C(Cl)(Cl)Cl", "note": "(stereo not drawn)", "activation": "3.71%"}, {"molecule": "CCCn1c(SCC(=O)Nc2c(C)cccc2C)nnc1C(C)C", "activation": "-3.62%"}, {"molecule": "O=C(NCc1ccccc1)c1ccc(S(=O)(=O)Nc2cccc(C(F)(F)F)c2)cc1", "activation": "2.56%"}, {"molecule": "CCCCCCCCn1c2c(c(=N)c3c1CCC3)CCCC2", "activation": "12.5% (active)"}, {"molecule": "CCc1cccc(C)c1NS(=O)(=O)c1c(C)nc2sccn2c1=O", "activation": "0.59%"}, {"molecule": "COc1ccccc1S(=O)(=O)NCc1ccc(C(=O)N(C)Cc2ccc(F)cc2)cc1", "activation": "16.9% (active)"}, {"molecule": "CC1=C(C)CC2C(=O)N(c3cccc4ccccc34)C(=O)C2C1", "note": "(stereo not drawn)", "activation": "1.96%"}, {"molecule": "O=C(COC(=O)c1cccnc1Cl)NC(=O)NC1CCCCC1", "activation": "-1.43%"}, {"molecule": "CC(=O)Nc1ccc(S(=O)(=O)NC(C)C(=O)OCC(=O)NC2CCCC2)cc1", "note": "(stereo not drawn)", "activation": "3.96%"}, {"molecule": "O=C(C(Cl)Cl)N1CCN(c2ccccn2)CC1", "activation": "-2.12%"}, {"molecule": "Cc1ccc(-n2c(SCC(=O)NCCC3=CCCCC3)nc3n[nH]c(C)c3c2=N)cc1Cl", "activation": "12.6% (active)"}, {"molecule": "C[C@@H](CN1CCC[C@H]1CN1C(N)=NC[C@@H]1Cc1ccccc1)N1C[C@@H](Cc2ccccc2)N(CCCC2CCCC2)C1=N", "activation": "-7.1%"}, {"molecule": "C#CCOCCOCCOCCNc1nc(N2CCN(C(=O)Cn3cc(CCO)nn3)CC2)nc(N2CCN(C(=O)Cn3cc(CCCN=C(N)N)nn3)CC2)n1", "activation": "-2.92%"}, {"molecule": "CCOc1ccc2[nH]c(C(=O)N/N=C/c3cccc(OC)c3OC)cc2c1", "activation": "4.96%"}, {"molecule": "COc1cc2c(cc1NC(=O)COC(=O)/C=C/c1ccccc1)oc1ccccc12", "activation": "1.5%"}, {"molecule": "O=C(CCN1CCCCC1)N=Nc1c(O)[nH]c2ccccc12", "activation": "-0.47%"}, {"molecule": "CCc1ccc(C(=O)NC(=S)Nc2ccccc2N2CCOCC2)cc1", "activation": "-3.97%"}, {"molecule": "COc1ccc(C(C#N)Nc2ccc(C)cc2)cc1", "note": "(stereo not drawn)", "activation": "2.71%"}, {"molecule": "CCCCNC(=O)CSc1nc2n[nH]c(C)c2c(=N)n1-c1cccc(Cl)c1C", "activation": "-2.98%"}, {"molecule": "CC(=O)c1c(C)[nH]c(C(=O)OCC(=O)Nc2c(C)n(C)n(-c3ccccc3)c2=O)c1C", "activation": "1.57%"}, {"molecule": "Cc1ccc(CNC(=O)C2CCCN2C(=O)NCc2ccccc2)cc1", "note": "(stereo not drawn)", "activation": "-0.36%"}, {"molecule": "CCNC(=S)N1CCC(c2nc3cc(C)c(C)cc3[nH]2)CC1", "activation": "0.03%"}, {"molecule": "COc1ccc(N2CCN(C(=O)Cn3cnc4sc(C)c(S(=O)(=O)N5CCOCC5)c4c3=O)CC2)cc1", "activation": "-1.42%"}, {"molecule": "CCCCOC(=O)NCN1C(=O)C2C3C=CC(C3)C2C1=O", "note": "(stereo not drawn)", "activation": "9.49% (active)"}, {"molecule": "CSc1nc2sc3c(c2c(=O)[nH]1)CCc1ccccc1-3", "activation": "12.1% (active)"}, {"molecule": "O=C(NNS(=O)(=O)c1ccc([N+](=O)[O-])cc1)C1CCCCC1", "activation": "-4.2%"}, {"molecule": "CC(C)(C)OC(=O)N1CCC(NC(=O)c2[nH]cnc2C(=O)N[C@@H](Cc2ccccc2)C(=O)OCc2ccccc2)CC1", "activation": "38% (active)"}, {"molecule": "Cc1ccc2nc(-c3ccc(SCC(=O)Nc4cc(C)on4)nc3)[nH]c2c1", "activation": "-0.96%"}, {"molecule": "O=C(CNS(=O)(=O)c1cccc(C(F)(F)F)c1)Nc1ccccc1F", "activation": "-1.06%"}, {"molecule": "Nn1c(SCC(=O)Nc2nccs2)nnc1-c1ccco1", "activation": "2.08%"}, {"molecule": "CC(C)(C)c1ccc(C(=O)N2CCC(C(=O)N3CCCCC3)CC2)cc1", "activation": "5.42%"}, {"molecule": "Cc1ccn2c(c1)nc(=O)c1cc(S(=O)(=O)N3CCC(C)CC3)ccc12", "activation": "0.6%"}, {"molecule": "Cc1cc(NC(=O)CSc2nccn2-c2ccc([N+](=O)[O-])cc2)no1", "activation": "-1.99%"}, {"molecule": "COc1ccc(C2C(C(C)=O)=C(O)C(=O)N2CCc2c[nH]c3ccccc23)cc1", "note": "(stereo not drawn)", "activation": "1.98%"}, {"molecule": "CNc1nnc(-c2ccco2)s1", "activation": "15.4% (active)"}, {"molecule": "CCOc1ccc(CCNC(=O)C(CC)n2nc(C)n3c(cc4sccc43)c2=O)cc1OCC", "note": "(stereo not drawn)", "activation": "8.13%"}, {"molecule": "Cc1c(C2=CCN(S(=O)(=O)c3ccc(Cl)cc3)CC2)c2ccccc2n1C", "activation": "1.24%"}, {"molecule": "CC(=O)Nc1ccc(C(=O)Nc2cccc(S(=O)(=O)NC3=NCCC3)c2)cc1", "activation": "1.89%"}, {"molecule": "COc1cccc(CCNC(=O)COc2cccc3c2OC(C)(C)C3)c1", "activation": "10.4% (active)"}, {"molecule": "COc1ccccc1CNC(=O)COn1nnc2ccc(S(=O)(=O)N3CCOCC3)cc21", "activation": "-2.13%"}, {"molecule": "O=C(Nc1ccc(C(=O)N2CCOCC2)cc1)Nc1cccc(C(F)(F)F)c1", "activation": "28.4% (active)"}, {"molecule": "COc1cccc(-n2c(SCC(=O)c3c[nH]c4ccccc34)nc3ccccc3c2=O)c1", "activation": "-2.91%"}, {"molecule": "CN1c2ccc(C=O)c3c(C=O)ccc(c23)N(C)C1(C)C", "activation": "20.2% (active)"}, {"molecule": "CCOC(=O)c1c(C)[nH]c(C(=O)OCC(=O)N2CCCC2=O)c1C", "activation": "-3.02%"}, {"molecule": "CCOc1ccc(NC(=O)CSc2nncn2C)cc1", "activation": "2.03%"}, {"molecule": "CC(=O)c1c(C)[nH]c(C(=O)OCC(=O)NCCC(C)C)c1C", "activation": "-1.47%"}, {"molecule": "CCCCN(CCCC)CCC(O)c1cc2c(Cl)cc(Cl)cc2c2cc(C(F)(F)F)ccc12", "note": "(stereo not drawn)", "activation": "5.23%"}, {"molecule": "COc1ccccc1NS(=O)(=O)c1ccc(C(=O)N2CCN(c3ccccc3O)CC2)cc1", "activation": "-0.27%"}, {"molecule": "CN(CCC(=O)Nc1cc(S(=O)(=O)N(C)C)ccc1Cl)CC(=O)Nc1ccc(F)cc1", "activation": "11.8% (active)"}, {"molecule": "O=C(NCCCO)c1cc2c([nH]c3ccccc32)c(-c2ccc(F)cc2)n1", "activation": "1.16%"}, {"molecule": "CC1CCN(CC(=O)Nc2nccs2)CC1", "activation": "-1.58%"}, {"molecule": "COc1ccc(CN2CCN(C(=O)CCC(=O)Nc3nnc(C(C)C)s3)CC2)cc1F", "activation": "2.2%"}, {"molecule": "Cc1c(C(=O)OCC(=O)N(CCC#N)c2ccccc2)oc2c1ccc1ccccc12", "activation": "53% (active)"}, {"molecule": "Cc1cccc(C)c1OC(=O)CSc1nnc(-c2ccccc2)o1", "activation": "11% (active)"}, {"molecule": "Cc1cc(C)c(C)c(S(=O)(=O)Nc2ccc(O)cc2)c1C", "activation": "3.2%"}, {"molecule": "CS(=O)(=O)c1ccc2c(c1)SC1=NC(=O)/C(=C/c3ccco3)C(=N)N12", "activation": "3.34%"}, {"molecule": "O=C(NCC(c1cccs1)N1CCOCC1)c1cc(-c2ccccn2)nc2ccccc12", "note": "(stereo not drawn)", "activation": "1.25%"}, {"molecule": "CCCNC(=S)N1CCCC(c2nc3ccccc3[nH]2)C1", "note": "(stereo not drawn)", "activation": "2.29%"}, {"molecule": "CCOc1ccc(CNC(=O)C2CCCN(c3nnc(C)c4c(C)n(-c5ccccc5)nc34)C2)cc1", "note": "(stereo not drawn)", "activation": "7.35%"}, {"molecule": "CCOc1cc(N2CCOCC2)c(OCC)cc1NC(=O)c1ccc(C)s1", "activation": "0.66%"}, {"molecule": "C/C(=N\\NC(=S)NC1CCCCC1)c1ccc(C)o1", "activation": "6.64%"}, {"molecule": "Cc1c(OC(C)C(=O)NCC2CCC(C(=O)O)CC2)ccc2c1oc(=O)c1ccccc12", "note": "(stereo not drawn)", "activation": "1%"}, {"molecule": "CC1CCC2CCCCC2N1C(=O)c1cc([N+](=O)[O-])cc([N+](=O)[O-])c1", "note": "(stereo not drawn)", "activation": "4.16%"}, {"molecule": "Cc1ccc(-c2csc(SCC(=O)Nc3cc(C)on3)n2)cc1", "activation": "14.7% (active)"}, {"molecule": "CC(C)CC(=O)N/C(N)=N/c1nc2ccccc2s1", "activation": "22% (active)"}, {"molecule": "CNS(=O)(=O)c1cccc(C(=O)OCCCC(=O)c2ccccc2)c1", "activation": "2.3%"}, {"molecule": "CC(=O)Nc1ccc(S(=O)(=O)N2CCn3cccc3C2C)cc1", "note": "(stereo not drawn)", "activation": "-2.82%"}, {"molecule": "COc1cccc(OCC(O)CNC(=O)c2oc3c(C)c(C)ccc3c2C)c1", "note": "(stereo not drawn)", "activation": "0.14%"}, {"molecule": "COc1cccc(/C=N/NC(=O)c2[nH]nc3c2CCc2ccccc2-3)c1O", "activation": "18.3% (active)"}, {"molecule": "O=C1CCCN2N=C(SCC(=O)Nc3ccc(Br)cc3)SC2=N1", "activation": "-3.71%"}]}]}
